Experimental findings from PubChem BioAssay (Tox21) are described below.

The nature of assay [1]: qHTS assay to identify small molecule antagonists of the thyroid receptor (TR) signaling pathway (AID 743065). Also: nearly all actives have a fitted effect of over 55% in size. Also: potency is read from the fitted curve at half-maximal effect. A digest of the protocol:
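GH3.TRE-Luc rat pituitary cells (two TREs driving luciferase) were dosed with compound, then stimulated with 1 nM T3 (final) for 23.5 h at 37 C. ONE-Glo luminescence was the read-out, with CellTiter-Fluor fluorescence as the cytotoxicity counter-screen.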
A general note: In qHTS, concentration-response curves come from the screen itself.

Assay [2] concerns thyroid hormone receptor (rat, GH3 cells). The assay is described as follows: qHTS assay to identify small molecule agonists of the thyroid receptor (TR) signaling pathway (AID 743066; calls by dose curve).
Assay [3] has as its target Estrogen receptor (Homo sapiens) (UniProt P03372). Put plainly: qHTS assay to identify small molecule antagonists of the estrogen receptor alpha (ER-alpha) signaling pathway (AID 743069; active = well fitted curve in the direction sought with a large enough effect in the signal ratio in the repeat runs, not every such curve was filed as active; inconclusive = weak or mixed curves, or effect the other way; inactive = no such curve, though single readings can be large or run the other way; the % refers to the signal ratio). A digest of the protocol: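 HEK293 ER-alpha-UAS-bla GripTite cells, held overnight in 2% charcoal-stripped FBS, 5,000 cells/well, preincubated 4 h, then compound plus 17beta-estradiol for 18 h at 37C. Beta-lactamase read by LiveBLAzer B/G FRET substrate, 2 h at room temperature.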

Assay [4] can be described thus: qHTS assay to identify small molecule antagonists of the estrogen receptor alpha (ER-alpha) signaling pathway - cell viability counter screen (AID 743074; calls by dose curve;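 also: HEK293 cells carrying ER-alpha-UAS-bla reporter stimulated with 17beta-estradiol; nearly all actives have a fitted effect of over 45% in size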).
Assay [5] concerns the target Estrogen receptor (Homo sapiens) (UniProt P03372). Put plainly: qHTS assay to identify small molecule agonists of the estrogen receptor alpha (ER-alpha) signaling pathway (AID 743075; calls by dose curve; also: potency is read from the fitted curve at half-maximal effect).
For assay [6] the target is unchanged. Put plainly: qHTS assay to identify small molecule agonists of the estrogen receptor alpha (ER-alpha) signaling pathway using the BG1 cell line (AID 743079). Also: nearly all actives have a fitted effect of over 20% in size. Also: potency is read from the fitted curve at half-maximal effect.
The nature of assay [7]: qHTS assay to identify small molecule antagonists of the estrogen receptor alpha (ER-alpha) signaling pathway using the BG1 cell line (AID 743080; calls by dose curve;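 also: BG1 cells stimulated with 17beta-estradiol alongside compound; series mostly up to about 70 µM; nearly all actives have a fitted effect of over 25% in size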). The method in brief:
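Luciferase inhibition measured with ONE-Glo after 30 min at RT in BG1Luc4E2 cells given test compounds and 17beta-estradiol for 21.5 h at 37 C; CellTiter-Fluor viability read in the same wells beforehand.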

The nature of assay [8]: qHTS assay to identify small molecule antagonists of the estrogen receptor alpha (ER-alpha) signaling pathway using the BG1 cell line - cell viability counter screen (AID 743081).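 Also: compound given together with 17beta-estradiol as the ER stimulus; series mostly up to about 70 µM; nearly all actives have a fitted effect of over 45% in size.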
Another assay deals with Aromatase (Homo sapiens) (UniProt P11511). Put plainly: qHTS assay to identify aromatase inhibitors (AID 743083). Also: series mostly up to about 70 µM; nearly all actives have a fitted effect of over 55% in size.
Aromatase (Homo sapiens), sequence (P11511 whole entry, looked up): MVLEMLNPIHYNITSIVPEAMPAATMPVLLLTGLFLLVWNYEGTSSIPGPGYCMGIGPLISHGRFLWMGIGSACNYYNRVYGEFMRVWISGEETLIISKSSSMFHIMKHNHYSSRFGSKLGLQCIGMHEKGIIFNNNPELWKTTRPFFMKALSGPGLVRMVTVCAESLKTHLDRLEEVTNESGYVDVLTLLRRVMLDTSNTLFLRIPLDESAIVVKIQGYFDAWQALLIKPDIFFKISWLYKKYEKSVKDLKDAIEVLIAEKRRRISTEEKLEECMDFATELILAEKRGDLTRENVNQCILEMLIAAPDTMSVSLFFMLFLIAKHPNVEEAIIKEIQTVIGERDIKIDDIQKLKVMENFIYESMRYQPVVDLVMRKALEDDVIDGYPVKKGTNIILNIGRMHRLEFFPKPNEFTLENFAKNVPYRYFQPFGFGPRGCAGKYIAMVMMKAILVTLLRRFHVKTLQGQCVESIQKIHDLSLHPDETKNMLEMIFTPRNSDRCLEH
A short description of assay [9]: qHTS assay to identify aromatase inhibitors - cell viability counter screen (AID 743084).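 Also: cells stimulated with testosterone during compound exposure; nearly all actives have a fitted effect of over 55% in size.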
The nature of assay [10]: qHTS assay to identify small molecule that activate the aryl hydrocarbon receptor (AhR) signaling pathway - cell viability counter screen (AID 743086).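 Also: HepG2 liver cells carrying the AhR DRE luciferase reporter; series mostly up to about 70 µM; nearly all actives have a fitted effect of over 45% in size.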 A digest of the protocol:
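HepG2-AhR-luc (HG2L7.5c1) cells, 4000/well, treated 24 h at 37 C with compound; viability measured as CellTiter-Fluor fluorescence after 30 min in the same wells as the luciferase read.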

Assay [11] deals with Peroxisome proliferator-activated receptor gamma (Homo sapiens) (UniProt P37231). Put plainly: qHTS assay to identify small molecule agonists of the peroxisome proliferator-activated receptor gamma (PPARg) signaling pathway (AID 743094; active = well fitted activation curve with a large enough effect in the signal ratio in the repeat runs, not every such curve was filed as active; inconclusive = weak or mixed curves, or effect the other way; inactive = no such curve, though single readings can be large or run the other way; the % refers to the signal ratio). The method in brief: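 Beta-lactamase FRET fluorescence was the read-out after a 1 h room-temperature substrate step, following 17 h compound treatment at 37C of HEK293H cells expressing a UAS-driven bla reporter responsive to PPARg.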
Peroxisome proliferator-activated receptor gamma (Homo sapiens), sequence (P37231 whole entry, looked up): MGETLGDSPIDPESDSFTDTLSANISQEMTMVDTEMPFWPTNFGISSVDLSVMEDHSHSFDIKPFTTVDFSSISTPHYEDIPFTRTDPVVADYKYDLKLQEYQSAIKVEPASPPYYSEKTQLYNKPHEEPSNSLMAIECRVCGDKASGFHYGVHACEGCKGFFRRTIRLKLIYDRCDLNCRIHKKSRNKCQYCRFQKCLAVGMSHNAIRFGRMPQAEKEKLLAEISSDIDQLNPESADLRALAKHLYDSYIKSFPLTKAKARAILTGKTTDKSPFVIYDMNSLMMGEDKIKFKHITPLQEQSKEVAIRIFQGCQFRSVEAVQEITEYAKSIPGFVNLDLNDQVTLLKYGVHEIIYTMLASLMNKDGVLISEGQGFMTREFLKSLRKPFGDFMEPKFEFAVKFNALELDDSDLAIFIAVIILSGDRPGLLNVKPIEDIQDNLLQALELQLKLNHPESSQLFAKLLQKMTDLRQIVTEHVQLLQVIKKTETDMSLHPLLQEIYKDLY

Assay [12] has the same target. The assay is described as follows: qHTS assay to identify small molecule antagonists of the peroxisome proliferator-activated receptor gamma (PPARg) signaling pathway (AID 743191; calls by dose curve; also: series mostly up to about 63 µM; nearly all actives have a fitted effect of over 30% in size). A digest of the protocol:
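GeneBLAzer PPARg UAS-bla HEK293H cells, 5 h post-plating, exposed to compounds 17 h at 37C. LiveBLAzer B/G FRET substrate added for 1 h at room temperature; beta-lactamase reporter read by fluorescence intensity.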

Assay [13] is described as follows: qHTS assay to identify small molecule antagonists of the peroxisome proliferator-activated receptor gamma (PPARg) signaling pathway - cell viability counter screen (AID 743194). Also: nearly all actives have a fitted effect of over 55% in size. Conditions: Potency: co-treated with 50 nM rosiglitazone unless noted. A digest of the protocol: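 Cytotoxicity counter screen in PPARg-bla HEK293H cells, same wells as reporter assay. Compounds plus 50 nM rosiglitazone (final) for 17 h at 37 C, then viability read by CellTiter-Glo luminescence.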

Assay [14] can be described thus: qHTS assay for small molecule agonists of the antioxidant response element (ARE) signaling pathway (AID 743202; active = well fitted activation curve with a large enough effect in the signal ratio in the repeat runs, not every such curve was filed as active; inconclusive = weak or mixed curves, or effect the other way; inactive = no such curve, though single readings can be large or run the other way; the % refers to the signal ratio). The method in brief: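 ARE-bla HepG2 cells (beta-lactamase reporter under the antioxidant response element), plated 5 hours, then exposed to compounds 16 hours at 37 C. LiveBLAzer B/G FRET substrate added for 2 hours at room temperature; fluorescence intensity read.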

Assay [15] is described as follows: qHTS assay for small molecule agonists of the antioxidant response element (ARE) signaling pathway - cell viability counter screen (AID 743203; calls by dose curve; also: nearly all actives have a fitted effect of over 55% in size). The method in brief: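 HepG2 cells carrying ARE-driven beta-lactamase; 2,000 cells/well; 5 hrs plating; compound pinned from DMSO; 16 hrs 37C/5% CO2; CellTiter-Glo added; 30 min RT; luminescence.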
Assay [16] can be described thus: qHTS assay for small molecule activators of the heat shock response signaling pathway - cell viability counter screen (AID 743209). Also: nearly all actives have a fitted effect of over 50% in size. A digest of the protocol:
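Luminescence from CellTiter-Glo, added after the beta-lactamase FRET read, gave the viability signal. Cells were HSE-bla HeLa treated with DMSO-dissolved compounds for 5 h at 37 C following overnight plating.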

The nature of assay [17]: qHTS assay to identify small molecule agonists of the peroxisome proliferator-activated receptor delta (PPARd) signaling pathway - cell viability counter screen (AID 743211). Also: nearly all actives have a fitted effect of over 55% in size. Also: potency is read from the fitted curve at half-maximal effect. The method in brief:
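In the same wells used for beta-lactamase reporter measurement, cytotoxicity is scored by CellTiter-Glo. HEK293H PPARd-bla cells receive compound for 17 h at 37C following a 5 h settling period.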

The target in assay [18] is Aryl hydrocarbon receptor (Homo sapiens) (UniProt P35869). The assay is described as follows: qHTS assay to identify small molecule that activate the aryl hydrocarbon receptor (AhR) signaling pathway (AID 743085). Also: nearly all actives have a fitted effect of over 15% in size. Also: potency is read from the fitted curve at half-maximal effect.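 As to activation: HG2L7.5c1 human HepG2 liver cells with stably integrated DRE-driven firefly reporter; series mostly up to about 70 µM.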 A digest of the protocol: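 Stably transfected human liver carcinoma cells (HG2L7.5c1; 20 DRE-firefly luciferase) were incubated 5 h, dosed, and kept 24 h at 37C. Agonism was scored from increased luciferase luminescence.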
Aryl hydrocarbon receptor (Homo sapiens), sequence (P35869 whole entry, looked up): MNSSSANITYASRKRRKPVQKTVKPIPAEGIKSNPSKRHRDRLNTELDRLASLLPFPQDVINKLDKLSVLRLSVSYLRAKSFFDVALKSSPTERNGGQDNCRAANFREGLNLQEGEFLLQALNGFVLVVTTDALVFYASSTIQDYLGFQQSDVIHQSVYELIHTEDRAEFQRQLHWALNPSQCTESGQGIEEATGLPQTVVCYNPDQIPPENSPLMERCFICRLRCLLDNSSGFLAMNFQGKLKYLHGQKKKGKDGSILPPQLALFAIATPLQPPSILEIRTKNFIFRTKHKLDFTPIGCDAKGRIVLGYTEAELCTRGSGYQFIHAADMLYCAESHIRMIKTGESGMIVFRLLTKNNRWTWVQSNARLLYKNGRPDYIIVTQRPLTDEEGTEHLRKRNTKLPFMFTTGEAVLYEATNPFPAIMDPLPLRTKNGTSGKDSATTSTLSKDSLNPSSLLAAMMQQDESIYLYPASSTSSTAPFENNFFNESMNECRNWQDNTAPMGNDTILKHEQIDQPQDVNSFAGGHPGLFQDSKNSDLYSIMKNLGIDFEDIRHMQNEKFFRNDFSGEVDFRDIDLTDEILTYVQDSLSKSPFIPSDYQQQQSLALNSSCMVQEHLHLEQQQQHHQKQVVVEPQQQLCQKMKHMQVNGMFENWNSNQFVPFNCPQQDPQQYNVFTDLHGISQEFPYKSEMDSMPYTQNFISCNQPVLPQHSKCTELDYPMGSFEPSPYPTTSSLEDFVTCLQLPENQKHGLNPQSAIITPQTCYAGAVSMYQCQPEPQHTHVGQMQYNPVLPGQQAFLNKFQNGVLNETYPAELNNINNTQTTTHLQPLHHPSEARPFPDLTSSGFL

Assay [19] in a line: qHTS assay for small molecule activators of the heat shock response signaling pathway (AID 743210; active = well fitted activation curve with a large enough effect in the signal ratio in the repeat runs, with a control signal flat, not every such curve was filed as active; inconclusive = weak or mixed curves; the % refers to the signal ratio; also: series mostly up to about 63 µM). The method in brief:
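HSE-bla HeLa cells (beta-lactamase reporter under heat shock response elements), plated overnight, then exposed to compounds 5 h at 37 C; LiveBLAzer B/G FRET substrate added, 2.5 h at room temperature, fluorescence intensity read.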

Each structure is given as a SMILES string. Several values for one entry are separate records, joined by “and”; a condition that tells them apart may be missing. Equal entries are not always repeated. The source holds several records for some structures; these can differ, active in one and inactive in another. Activity calls are given as the source filed them. Unless noted, calls follow the shape of the dose curve; as a rule, active = well fitted curve in the direction sought with a large enough effect in the repeat runs; inconclusive = weak or mixed curves; inactive = no such curve, though single readings can be large; an effect the other way counts as inactive or inconclusive.

Estrogen receptor (Homo sapiens), sequence (P03372 whole entry, looked up): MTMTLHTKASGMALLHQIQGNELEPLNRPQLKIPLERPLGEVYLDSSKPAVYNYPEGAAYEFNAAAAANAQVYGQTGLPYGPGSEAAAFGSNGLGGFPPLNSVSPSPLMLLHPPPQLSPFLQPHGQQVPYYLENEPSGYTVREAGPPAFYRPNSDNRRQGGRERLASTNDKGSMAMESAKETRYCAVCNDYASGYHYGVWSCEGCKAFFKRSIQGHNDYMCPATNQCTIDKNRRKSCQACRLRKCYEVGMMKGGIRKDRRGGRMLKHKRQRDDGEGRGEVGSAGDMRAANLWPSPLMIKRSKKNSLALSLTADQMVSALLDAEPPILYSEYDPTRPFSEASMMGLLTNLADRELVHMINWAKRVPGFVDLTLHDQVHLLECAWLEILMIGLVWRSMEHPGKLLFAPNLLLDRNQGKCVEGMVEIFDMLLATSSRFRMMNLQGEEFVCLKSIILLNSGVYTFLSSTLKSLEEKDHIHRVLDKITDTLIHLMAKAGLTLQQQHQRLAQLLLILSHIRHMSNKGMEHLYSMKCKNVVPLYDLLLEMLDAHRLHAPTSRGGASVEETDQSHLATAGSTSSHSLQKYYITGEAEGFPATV

In the case of `CCC(C)(C)c1ccc(O)cc1`, the Potency entry in assay [1], in assay [2], in assay [3], in assay [4], in [7] and in [8] was “inactive” each time. Further, the Potency entry (with Aromatase (Homo sapiens); in assay [9]; in [10]; in [11]; in assay [12]; in assay [13]) was “inactive” each time. Moreover, the Potency entry in assay [14], in [15] and in assay [16] was “inactive” in each case. Besides, the Potency entry is “inactive and 15.7 µM [inconclusive] (active) and 55 µM [activator] (active)” in assay [5]; 17.4 µM (active) and 24.3 µM (active) in assay [6]; 49.5 µM (active) and inactive in [17].

Consider `Cc1ccccc1[N+](=O)[O-]`, for which the Potency result in assay [1], in assay [2], in [3], in assay [4], in assay [5] and in assay [6] was “inactive” throughout. Moreover, the Potency entry (in assay [7]; in [8]; in the assay with Aromatase (Homo sapiens); in [9]; in assay [10]; in assay [11]) was “inactive” each time. In addition, the Potency entry in [12], in [13], in [14], in [15], in [16] and in assay [17] was “inactive” each time.

Turning to `O=S(=O)(Oc1ccc(Cl)cc1)c1ccc(Cl)cc1`, the Potency entry in [1], in assay [2], in [3], in assay [4], in assay [5] and in [6] was “inactive” throughout. Moreover, the Potency result (in [7]; in [8]; with Aromatase (Homo sapiens); in [9]; in assay [10]; in [11]) was “inactive” throughout. The Potency entry in assay [12], in assay [13], in assay [14], in assay [15], in assay [16] and in assay [17] was “inactive” throughout.

In the case of `CCN(CC)C(=O)/C(Cl)=C(\C)OP(=O)(OC)OC`, the Potency entry in [1], in assay [2], in assay [3], in assay [4], in assay [5] and in assay [6] was “inactive” in each case. For the same compound, the Potency result (in assay [7]; in [8]; with Aromatase (Homo sapiens); in [9]; in [10]; in assay [11]) was “inactive” throughout. Also, the Potency entry in [13], in [14], in [15] and in [16] was “inactive” in each case.

For the compound `CCCCCCCCCCCOC(=O)c1ccccc1C(=O)OCCCCCCCCCCC`, the Potency entry in assay [1], in [2], in assay [3], in assay [4], in assay [5] and in assay [7] was “inactive” each time. The Potency result (in assay [8]; with Aromatase (Homo sapiens); in assay [9]; in [10]; in assay [13]; in [14]) was “inactive” each time. Moreover, the Potency result in assay [15], in [16] and in assay [17] was “inactive” in each case. In [6], the Potency is 26.6 µM (active) and inactive.

`CCCCN(CCCC)N=O`: the Potency entry in assay [1], in assay [2], in assay [3], in assay [4], in assay [5] and in [6] was “inactive” each time. In addition, the Potency entry (in assay [7]; in [8]; in the assay with Aromatase (Homo sapiens); in assay [9]; in assay [18]; in assay [10]) was “inactive” in each case. The Potency result in assay [11], in [12], in assay [13], in assay [14], in [15] and in [16] was “inactive” in each case. For the same compound, the Potency entry in assay [17] was “inactive”.

In the case of `CCN(CC)C(=O)SCc1ccc(Cl)cc1`, the Potency entry in assay [1], in assay [2], in assay [3], in assay [4], in assay [5] and in [6] was “inactive” each time. The Potency result (in [7]; in [8]; with Aromatase (Homo sapiens); in assay [9]; in assay [10]; in assay [11]) was “inactive” in each case. In addition, the Potency result in [12], in assay [13], in assay [14], in [15], in assay [16] and in assay [19] was “inactive” each time.

`NC(=S)Nc1ccccc1`: the Potency entry in assay [1], in assay [2], in assay [3], in [4], in [5] and in assay [6] was “inactive” in each case. Besides, the Potency result (in assay [7]; in [8]; in the assay with Aromatase (Homo sapiens); in assay [9]; in assay [18]; in assay [10]) was “inactive” throughout. Further, the Potency entry in [12], in assay [13], in [14], in assay [15], in assay [16] and in assay [19] was “inactive” throughout.

`CCN(N=O)C(N)=O`: the Potency result in assay [1], in assay [2], in assay [3], in assay [4], in assay [5] and in [6] was “inactive” each time. The Potency entry (in assay [7]; in [8]; with Aromatase (Homo sapiens); in [9]; in assay [18]; in assay [10]) was “inactive” in each case. For the same compound, the Potency result in [12], in assay [13], in assay [14], in assay [15], in assay [16] and in assay [19] was “inactive” throughout.

In the case of `COP(=S)(OC)Oc1ccc([N+](=O)[O-])cc1`, the Potency entry in [1], in [2], in [3], in [4], in assay [5] and in [7] was “inactive” each time. Further, the Potency entry (in assay [8]; in the assay with Aromatase (Homo sapiens); in assay [9]; in assay [18]; in [10]; in assay [11]) was “inactive” in each case. The Potency entry in assay [13], in assay [15], in assay [16], in assay [19] and in [17] was “inactive” each time. Moreover, the Potency in assay [6] was 48.6 µM (active) and inactive.

With `OCC(O)CO`, the Potency result in [1], in [2], in assay [3], in [4], in assay [5] and in assay [6] was “inactive” each time. Moreover, the Potency entry (in assay [7]; in assay [8]; with Aromatase (Homo sapiens); in assay [9]; in [10]; in assay [12]) was “inactive” each time. The Potency entry in assay [13], in [14], in assay [15], in assay [16] and in assay [19] was “inactive” each time.

On to `CCOP(=S)(OCC)O/N=C(\C#N)c1ccccc1`, for which the Potency entry (in assay [1]; in [2]; in [4]; in assay [8]; with Aromatase (Homo sapiens); in assay [9]) was “inactive” each time. Also, the Potency entry in assay [10], in assay [11], in assay [12], in assay [13], in assay [14] and in assay [15] was “inactive” each time. For the same compound, the Potency entry in [16] and in assay [19] was “inactive” in each case. The Potency in assay [18] is 10.6 µM (active) and 21.7 µM (active).

As for `O=C1C=CC(=O)C=C1`, the Potency result (in [1]; in assay [2]; in assay [4]; in assay [8]; with Aromatase (Homo sapiens); in assay [9]) was “inactive” in each case. The Potency entry in assay [18], in assay [10], in assay [15], in [16] and in assay [17] was “inactive” throughout.

Consider `CN(C)c1ccc(C(=O)c2ccc(N(C)C)cc2)cc1`, for which the Potency is 5.39 µM (active) and 1.09 µM (active) in [1]; 428 nM (active) and 3.86 µM (active) in assay [18]. For the same compound, the Potency result (in [2]; in assay [4]; in assay [8]; with Aromatase (Homo sapiens); in [9]; in [13]) was “inactive” each time. Moreover, the Potency result in assay [15], in assay [16] and in [19] was “inactive” throughout.
